# PubChem BioAssay AID1835 (Johns Hopkins Ion Channel Center, 2009)
# The whole screen tested about 2,400 compounds, of which about 750 (31%) were called active. This is one part of the list. A number with no mark means an inactive call.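 Rule for the calls: active = median signal gain over dofetilide-blocked control wells reaching their mean plus 3 SD, so readout 1 at least 0; inactive = the rest.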
# Target: Voltage-gated inwardly rectifying potassium channel KCNH2 (Homo sapiens) (UniProt Q12809)
# Sequence (Q12809 whole entry, looked up): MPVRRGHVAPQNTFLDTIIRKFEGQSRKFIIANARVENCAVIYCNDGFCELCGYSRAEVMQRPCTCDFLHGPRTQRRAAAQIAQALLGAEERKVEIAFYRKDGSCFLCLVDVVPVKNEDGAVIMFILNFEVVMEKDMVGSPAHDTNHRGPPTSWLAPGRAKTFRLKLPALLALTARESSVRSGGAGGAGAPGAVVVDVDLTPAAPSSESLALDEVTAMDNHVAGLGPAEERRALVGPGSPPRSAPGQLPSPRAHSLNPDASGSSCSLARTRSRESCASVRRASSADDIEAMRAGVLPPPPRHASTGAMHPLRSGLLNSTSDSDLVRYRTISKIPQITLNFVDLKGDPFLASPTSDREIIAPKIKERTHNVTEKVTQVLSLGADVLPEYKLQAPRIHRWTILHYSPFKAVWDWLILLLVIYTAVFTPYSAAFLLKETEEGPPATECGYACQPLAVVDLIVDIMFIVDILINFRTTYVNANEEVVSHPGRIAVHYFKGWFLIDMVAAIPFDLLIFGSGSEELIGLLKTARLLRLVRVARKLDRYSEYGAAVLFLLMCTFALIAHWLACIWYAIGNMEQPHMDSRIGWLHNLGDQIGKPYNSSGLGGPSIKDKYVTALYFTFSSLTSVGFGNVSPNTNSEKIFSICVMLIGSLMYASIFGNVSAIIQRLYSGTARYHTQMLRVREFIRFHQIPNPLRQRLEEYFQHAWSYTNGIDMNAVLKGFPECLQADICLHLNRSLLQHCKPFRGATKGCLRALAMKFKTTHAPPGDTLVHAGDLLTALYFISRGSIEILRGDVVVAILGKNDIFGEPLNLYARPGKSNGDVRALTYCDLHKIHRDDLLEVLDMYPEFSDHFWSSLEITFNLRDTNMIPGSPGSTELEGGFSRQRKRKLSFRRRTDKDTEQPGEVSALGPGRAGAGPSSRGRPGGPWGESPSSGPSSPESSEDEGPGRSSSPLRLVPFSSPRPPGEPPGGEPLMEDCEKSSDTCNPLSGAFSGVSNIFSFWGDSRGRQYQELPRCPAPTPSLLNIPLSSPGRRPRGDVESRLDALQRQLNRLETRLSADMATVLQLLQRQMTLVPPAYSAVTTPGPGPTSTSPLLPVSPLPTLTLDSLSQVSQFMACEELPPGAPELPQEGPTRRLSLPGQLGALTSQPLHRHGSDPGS
# Test: modulators restoring hERG flux under dofetilide – cell-based, thallium flux, duplicate retest, dofetilide IC70, confirmation (AID 1835)
# Settings: hERG cell line, FluxOR thallium flux, dofetilide-blocked; at 10 µM; stronger effect = higher value
Compound,"activity increase over dofetilide control, less the hit threshold",activity increase over dofetilide control
Cc1ccc(/C=C2\C(=O)NC(=S)N(c3ccc(F)cc3)C2=O)s1,–,5% (active)
CN1C(=O)C(Cc2ccc3c(c2)OCO3)C(=O)N(C)C1=O,–,-15%
Oc1cccc2cccnc12,-5%,–
O=c1[nH]c(=S)[nH]c(O)c1/C=C1/C=c2ccccc2=N1,–,14% (active)
O=c1[nH]c(O)c(/C=C2/C=CC(c3cc(Cl)ccc3Cl)=N2)c(=O)[nH]1,–,30% (active)
CC(C)(C)c1ccc(OC(=O)N2CCCCC2)cc1,-16%,–
CN(C)C(=O)O/N=C(\N)COc1ccc(C(C)(C)C)cc1,-17%,–
CCn1nc(/C=C/c2ccccc2)nc2c(=O)n(C)c(=O)nc1-2,-22%,–
O=C(COc1ccc(Br)cc1)N1CCN(Cc2ccc3c(c2)OCO3)CC1,-12%,–
CN1CCN(CC#CCOc2ccc(Cl)cc2)CC1,-9%,–
O=C1NC(=O)N(CCNc2ncc(C(F)(F)F)cc2Cl)C(=O)C1Cc1ccc(Cl)cc1 (stereo unspecified),–,-11%
O=C1NC(=O)N(Cc2ccccc2Cl)C(=O)/C1=C/N1CCOCC1,–,-7%
Cc1ccc(-n2c(O)c(/C=N/Nc3ccccc3)c(=O)[nH]c2=O)cc1C,–,-5%
O=C1CC(=O)N(c2cccc(C(F)(F)F)c2)C(=O)N1,-15%,–
CCCCN1C(=O)/C(=C/c2ccc(N3CCCCCC3)cc2)C(=O)NC1=S,–,-4%
O=C(O)c1c[nH]c2ccc(S(=O)(=O)N(CCCl)CCCl)cc12,-11%,–
CC/C(=C\C=C\[C@@H]1C=C[C@@H]2CCC[C@H]2[C@@H]1C(=O)c1ccc[nH]1)[C@@H]1O[C@@H]([C@@H](C)C(=O)O)CC[C@@H]1C,128% (active),–
COc1ccc2c(c1)/C(=C/c1cnc[nH]1)C(=O)N2,-6%,–
C=CCn1c(O)c(/C=C2/C=c3ccccc3=N2)c(=O)[nH]c1=S,–,96% (active)

Compound,"activity increase over dofetilide control, less the hit threshold",activity increase over dofetilide control
Cc1ccc(S(=O)(=O)NC(Cc2cnc[nH]2)C(=O)O)cc1 (stereo unspecified),-7%,–
Oc1ccc(CC2(N3CCCC3)CCCCC2)cc1,-14%,–
O=c1[nH]c(=S)[nH]c(O)c1N=Nc1ccc(S(=O)(=O)N2CCc3ccccc32)cc1,–,25% (active)
Cc1ccccc1N1C(=O)/C(=C/c2ccco2)C(=O)NC1=S,–,14% (active)
N#CC1=C(N)Oc2c(c(=O)oc3ccccc23)C1c1cccnc1 (stereo unspecified),8% (active),–
CCCCn1c(O)c(C(CC)=Nc2ccc(OCC)cc2)c(=O)[nH]c1=O,–,-23%
NS(=O)(=O)c1ccc(-c2ccc(C=C3C(=O)NC(=O)NC3=O)o2)cc1,–,-2%
CCOC(=O)Cn1cc([N+](=O)[O-])nc1[N+](=O)[O-],-18%,–
CN1C(=O)/C(=C\c2ccc(Br)s2)C(=O)NC1=S,–,26% (active)
O=C1NC(=O)N(c2ccccc2)C(=O)/C1=C/c1ccc(Sc2ccccc2)o1,–,-6%
COc1ccc(CN2CCCC(C(=O)c3sccc3C)C2)cc1O (stereo unspecified),-21%,–
O=c1c2ccccc2[nH]c(=S)n1-c1ccc2c(c1)OCCO2,-26%,–
CN1C(=O)/C(=C/c2ccc(Cl)s2)C(=O)NC1=S,–,12% (active)
N#CCCn1cc(C(=O)Nc2ccccc2Cl)c(-c2ccc(F)cc2)n1,-14%,–
O=C(Cn1ncc2c3ccccc3n(Cc3ccccc3F)c2c1=O)N1CCC2(CC1)OCCO2,–,2% (active)
Cc1nc2ccccc2c(=O)n1-c1cc([N+](=O)[O-])cc([N+](=O)[O-])c1,–,-26%
CC(=NCc1ccco1)c1c(O)n(C)c(=O)n(C)c1=O,–,-12%
NCCc1ccc(S(N)(=O)=O)cc1,-18%,–
C=CCN1C(=O)/C(=C/c2ccc(Br)s2)C(=O)NC1=S,–,8% (active)

Compound,"activity increase over dofetilide control, less the hit threshold",activity increase over dofetilide control
CCCc1[nH]nc2c1C1(C(=O)N(Cc3ccccc3)c3ccccc31)C(C(=O)OC)=C(N)O2 (stereo unspecified),-35%,–
COc1cccc(OC)c1C(=O)Nc1nc(N)n(-c2ccccc2)n1,-22%,–
O=c1c2cc(Br)ccc2[nH]c(=S)n1-c1ccccc1,2% (active),–
C1CCC2S[C@H]3CCCCC3NC2C1 (stereo partly specified),-17%,–
O=C1NC(=O)C(=Cc2ccc(-c3cc(Cl)ccc3[N+](=O)[O-])o2)C(=O)N1,–,-20%
NC(=O)Cn1cc(C(=O)c2ccccc2F)c2ccccc21,–,-9%
CC1N=C(c2ccccc2Cl)c2cc(Br)ccc2NC1=O (stereo unspecified),–,-24%
COc1ccc(-c2nc(CSCC(=O)N3CCC4(CC3)OCCO4)c(C)o2)cc1OC,–,-23%
COc1ccc2c3c1OC1C(O)C=CC4C(C2)[N+](C)(C)CCC341 (stereo unspecified),–,-2%
O=S(=O)(c1ccccc1)N1CCCCC1c1cccnc1 (stereo unspecified),-17%,–
O=C1NC(=S)N(c2ccc(F)cc2)C(=O)/C1=C/c1ccco1,–,4% (active)
CC(=NCc1ccco1)c1c(O)n(-c2ccc(C)cc2)c(=O)[nH]c1=O,–,-19%
COc1ccccc1N1CCN(Cc2ccc(F)cc2)CC1,–,-10%
COc1ccc(OC)c(N2C(=O)/C(=C/c3ccco3)C(=O)NC2=S)c1,–,0%
O=C1NC(=O)C(=Cc2ccc(-c3ccc(Cl)cc3)o2)C(=O)N1,–,-1%
CCOC(=O)c1c(NS(=O)(=O)c2ccccc2)n(CCCOC)c2nc3ccccc3nc12,65% (active),–
CN1CCCCC1c1ccc(-c2cccnc2)nc1 (stereo unspecified),-15%,–
O=C(O)CCC(=O)NCCC1=c2ccccc2=N/C1=C\c1c(O)n(Cc2ccc(F)cc2)c(=S)[nH]c1=O,–,11% (active)
